ChEMBL document CHEMBL4513216, “Probing the Open Global Health Chemical Diversity Library for Multistage-Active Starting Points for Next-Generation Antimalarials” (ACS Infect Dis, 2020)
Screen size: about 65,000 compounds; about 2,100 (3.2%) showed an effect of 50% or more. The median lay at about -52%. Only a selection was taken, and strong results are over-represented in it overall.

What follows are compounds tested on Plasmodium falciparum (assay: Screen against P. falciparum Asexual Blood Stage (ABS), at 5uM). Details: tested at 5 uM.
Format: functional, Dd2

Q: Which INHIBITION does the source give for `Cc1cc(-c2cc(S(=O)(=O)N3C[C@H](C4CC4)[C@@H](N)C3)c(C)s2)on1` here?
A: The INHIBITION was 71.2%.

Q: With `c1ccc(CN2CC[C@H]3[C@H]2CCN3c2ncccn2)nc1` as the compound, how does the INHIBITION read?
A: The INHIBITION was -84.3%.

Q: With `N#Cc1cccc(CN2CCn3cc(Cn4cccn4)nc3C2)c1` as the compound, how does the INHIBITION read?
A: Its INHIBITION is 78.6%.

Q: With `CC(C)CCC(=O)N1CCC2(CC1)OCCO2` as the compound, how does the INHIBITION read?
A: The INHIBITION was -8.85%.

Q: Which INHIBITION does the source give for `O=S1(=O)N(c2ccccc2)C[C@@H](O)[C@]12CCNC2` here?
A: The INHIBITION was -3.43%.

Q: Which INHIBITION does the source give for `C[C@@H]1CN(Cc2ccsc2)C[C@]12CCN(Cc1cccnc1)C2=O` here?
A: Its INHIBITION is -45.2%.

Q: With `Cc1n[nH]c2c1C(c1ccc3c(c1)OCCO3)SCC(=O)N2` (configuration not stated) as the compound, how does the INHIBITION read?
A: Its INHIBITION is 8.75%.

Q: For `Cc1nc(CN2CCCC(CCc3ccccc3C(F)(F)F)C2)no1` (configuration not stated), which INHIBITION is on record?
A: Its INHIBITION is 45.9%.

Q: `Cc1cccc(CNC2CC3(CCN(CCO)CC3)c3ccccc32)n1` (configuration not stated) was tested. Which INHIBITION did it give?
A: The INHIBITION was 78.6%.

Q: For `COCC1CN(c2ccc(C#N)c(Cl)c2)CCO1` (configuration not stated), which INHIBITION is on record?
A: Its INHIBITION is -35.5%.

Q: `Cc1sc2nc(C(F)(F)F)nc(N3CCCN(C)CC3)c2c1C` was tested. Which INHIBITION did it give?
A: The INHIBITION was 76.1%.

Q: How did the INHIBITION turn out when `CC1C(=O)Nc2cccnc2N1S(=O)(=O)c1ccc(C#N)c(Cl)c1` (configuration not stated) was run?
A: The INHIBITION was -88.9%.

Q: For `c1ccc(C[C@H]2CN(C3CCOCC3)CC[C@H]2OCC2CC2)cc1`, which INHIBITION is on record?
A: Its INHIBITION is 74.9%.

Q: How did the INHIBITION turn out when `Cc1cccc(Nc2ccc(C3CCCCN3)cn2)n1` (configuration not stated) was run?
A: The INHIBITION was 81.4%.

Q: `Fc1ccc(C2(CNC3=NCCN3)CCCC2)cc1` was tested. Which INHIBITION did it give?
A: The INHIBITION was 83.5%.

Q: For `CN1CCCC1c1ccc(N2CCOCC2)cn1` (configuration not stated), which INHIBITION is on record?
A: Its INHIBITION is -144%.

Q: Which INHIBITION does the source give for `Cc1nc(C2(NCC(=O)NC(=O)NCC(F)(F)F)CCCCC2)no1` here?
A: Its INHIBITION is -29.3%.

Q: With `O=C1CSC(c2ccc(F)c(Cl)c2)c2c(n(C3CCOCC3)[nH]c2=O)N1` (configuration not stated) as the compound, how does the INHIBITION read?
A: Its INHIBITION is -35.3%.

Q: How did the INHIBITION turn out when `O=C1Nc2ccccc2C12CCN(Cc1ccccn1)CC2` was run?
A: The INHIBITION was -45.4%.

Q: For `CC(=O)N1C[C@H]2CNC[C@@]2(C(=O)NCCCOc2cccnc2)C1`, which INHIBITION is on record?
A: The INHIBITION was -133%.

Q: With `CC(C)Nc1nc2c(c(NC3CC3)n1)CCN(Cc1nccn1C)CC2` as the compound, how does the INHIBITION read?
A: Its INHIBITION is 76.1%.

Q: For `CCOc1c(Cl)cc(Cl)cc1CNCCCn1ccnc1`, which INHIBITION is on record?
A: The INHIBITION was 75.9%.

Q: How did the INHIBITION turn out when `O=C(Nc1ccccc1)[C@H]1C[C@H]2CN(Cc3cccnc3)C[C@@H]1O2` was run?
A: The INHIBITION was -15%.

Q: With `c1cc(COC[C@H]2CCC[C@]23CNCCO3)ccn1` as the compound, how does the INHIBITION read?
A: The INHIBITION was 14.9%.

Q: For `COc1ccc(C(=O)C2CCCN(Cc3ccccc3O)C2)c(OC)c1` (configuration not stated), which INHIBITION is on record?
A: Its INHIBITION is -55.9%.

Q: `CCc1ccc(-c2cc(C(F)(F)F)nc(N3CCC(N)CC3)n2)cc1` was tested. Which INHIBITION did it give?
A: Its INHIBITION is 82.4%.

Q: For `O=C(c1ccccc1)N1CCOC2CNCC[C@H]21` (some centres not stated), which INHIBITION is on record?
A: The INHIBITION was -28.1%.

Q: With `CC(Nc1nc(-c2ccncc2)nc2c1CCNC2)c1ccccc1` (configuration not stated) as the compound, how does the INHIBITION read?
A: Its INHIBITION is 71.5%.

Q: Which INHIBITION does the source give for `O=C1[C@H]2CN(CC3CC3)C[C@H]2CN1c1ccsc1` here?
A: Its INHIBITION is -60.4%.

Q: With `CO[C@@H]1CCN(C2CCOCC2)C[C@@H]1Cc1ccccc1` as the compound, how does the INHIBITION read?
A: Its INHIBITION is 80.8%.

Q: How did the INHIBITION turn out when `Nc1ncccc1CN1C[C@H]2OC(=O)N(Cc3ccccn3)[C@H]2C1` was run?
A: Its INHIBITION is -117%.

Q: Which INHIBITION does the source give for `COc1ccccc1-c1ncc(CN2CCCC[C@H](N(C)C)C2)s1` here?
A: Its INHIBITION is 70.3%.

Q: `CNC(=O)[C@H]1C[C@H]2OCC[C@H]2N(CC2CC2)C1` was tested. Which INHIBITION did it give?
A: Its INHIBITION is -40%.

Q: `NC1CCN(C2CCN(c3ccc(-c4ccco4)cc3)CC2)CC1` was tested. Which INHIBITION did it give?
A: Its INHIBITION is 80.3%.

Q: Which INHIBITION does the source give for `Cc1ccsc1CN(Cc1cccnc1)C1CC(C)(C)NC(C)(C)C1` here?
A: The INHIBITION was 81.4%.

Q: With `Fc1ccc2c(c1)C1(CCNCC1)CC2NC1CC1` (configuration not stated) as the compound, how does the INHIBITION read?
A: Its INHIBITION is 83%.

Q: For `O=c1[nH]cnc2[nH]c(N3CCNCC3)nc12`, which INHIBITION is on record?
A: The INHIBITION was -168%.

Q: `Cc1noc(C)c1CN1C[C@H](OCC(=O)N(C)C)[C@H]2OCCC[C@H]21` was tested. Which INHIBITION did it give?
A: The INHIBITION was -72.7%.

Q: `CC(C)N1CCC(Cn2cc(C(N)=O)cn2)CC1` was tested. Which INHIBITION did it give?
A: The INHIBITION was -7.48%.

Q: How did the INHIBITION turn out when `CN1CCN(C[C@@H]2OC[C@H]3CN(Cc4ccncc4)CC[C@H]32)CC1` was run?
A: The INHIBITION was -51.3%.

Q: Which INHIBITION does the source give for `Cc1ccc(NC(=O)NC(C)c2nc[nH]n2)cc1Cl` (configuration not stated) here?
A: The INHIBITION was -107%.

Q: `CCS(=O)(=O)N1CCc2c(CN3CCOCC3)cncc2C1` was tested. Which INHIBITION did it give?
A: The INHIBITION was -10.2%.

Q: How did the INHIBITION turn out when `CC(C)c1cc(N2CCC3(CCN(C)C3)C2)ncn1` (configuration not stated) was run?
A: The INHIBITION was -27.6%.

Q: How did the INHIBITION turn out when `CC(C)c1nccc(C2(c3ccccc3Cl)CCNCC2)n1` was run?
A: Its INHIBITION is 83.4%.

Q: Which INHIBITION does the source give for `O=C(c1nn(-c2ccccc2F)cc1O)N1CCC2(CC1)OCCO2` here?
A: Its INHIBITION is -12.3%.

Q: How did the INHIBITION turn out when `O=C(Cc1cccnc1)N1CCC2(CC1)CCN(C1CCOC1)C2` (configuration not stated) was run?
A: The INHIBITION was -58.9%.

Q: Which INHIBITION does the source give for `O=C(NC1CC(F)(F)C1)[C@]12COC[C@H]1CN(Cc1cccnc1)C2` here?
A: Its INHIBITION is -63.2%.

Q: `CCN1CCc2[nH]cnc2C12CCN(c1ccc(Cl)cn1)CC2` was tested. Which INHIBITION did it give?
A: The INHIBITION was 42.9%.

Q: `CN(C)[C@@H]1CN(C(=O)Cc2ccc(F)cc2)[C@@H]2CCCO[C@H]12` was tested. Which INHIBITION did it give?
A: The INHIBITION was -29.9%.

Q: Which INHIBITION does the source give for `CCS(=O)(=O)N1CCN(CC2CC2)c2ncccc2C1` here?
A: The INHIBITION was -94.6%.

Q: `CN1CC2(CCNCC2)CC1C(=O)NCCCNc1cccnc1` (configuration not stated) was tested. Which INHIBITION did it give?
A: The INHIBITION was -62%.

Q: Which INHIBITION does the source give for `CN1CCCCC1c1ncc2c(n1)CCN(CCCc1ccccc1)C2` (configuration not stated) here?
A: Its INHIBITION is 89.2%.
